In PubChem BioAssay (Tox21):
Inconclusive results are not listed. Where a call stands in place of a potency, no number is given. Values without a mark were called inactive. Activity calls are given as the source filed them. Calls follow the shape of the full dose curve. Bridge positions count the residues as written; N and C are the ends. Square brackets hold non-standard residues; d marks the D form. Peptide text beside a SMILES is read from it. hArg = N=C(N)NCCCC[C@H](N)C(=O)O; Mpa = O=C(O)CCS

Assay: p53 small molecule agonists, cell-based qHTS assay: qHTS cell viability counter screen (AID 1963581); also: nearly all actives have a fitted effect of over 45% in size
Conditions: p53RE-bla HCT-116 viability, ATP luminescence, 16 h; series mostly up to 66 µM
Text: National Center for Advancing Translational Sciences [NCATS]
Division of Preclinical Innovation [DPI]
U.S. Environmental Protection Agency [EPA]
National Institutes of Environmental Health Sciences [NIEHS]
National Toxicology Program [NTP]
U.S. Food and Drug Administration [FDA]
p53, a tumor suppressor protein, is activated following cellular insult, including DNA damage and other cellular stresses. The activation of p53 regulates cell fate by inducing DNA repair, cell cycle arrest, apoptosis, or cellular senescence. The activation of p53, therefore, is a good indicator of DNA damage and other cellular stresses. The CellSensor p53RE-bla HCT-116 cell line (Invitrogen) contains a stably integrated beta-lactamase reporter gene under control of the p53 response elements. The activation of the reporter gene under culture conditions can be detected by fluorescence intensity. This cell line was used to screen the Tox21 compound library in a 1536-well plate format and to identify agonists that activate the p53 signaling pathway. The cytotoxicity of the Tox21 compound library against the p53 RE-bla HCT-116 cell line was tested in parallel by measuring the intra cellular ATP content in the same wells.
Tox21 Assay Protocol Summary:
The p53RE-bla cells were dispensed at 4,000 cells/5 ul/well in 1536-well black wall/clear bottom plates using a Multidrop dispenser. After the assay plates were incubated at a 37 C/5% CO2 incubator for 5 hours, 23 nL of compounds dissolved in DMSO, positive controls or DMSO only was transferred to the assay plate by a pin tool. The plates were incubated at 37 C for 16 hours. After 1 uL of LiveBLAzerTM B/G FRET substrate was added using a Flying Reagent Dispenser, the plates were incubated at room temperature for 2 hours, and fluorescence intensity was measured by an Envision plate reader. For cell viability readout that measures cytotoxicity, 4 ul/well of CellTiter-Glo reagent was added into the assay plates using a Flying Reagent Dispenser. After 30 min incubation at room temperature, the luminescence intensity in the plates was measured using a ViewLux plate reader.
In the case of `CC(C(=O)O)c1ccc2c(c1)[nH]c1ccc(Cl)cc12` (stereo not given), the Potency is reported as “inactive”. With `CC(=O)OCC=C(C)C` the Potency was “inactive”. For `Clc1ccc(Cn2c(CN3CCCC3)nc3ccccc32)cc1`, the Potency was “inactive”. For `CCCOC(OCCC)OCCC`, the Potency was “inactive”. For `COc1ccnc(CS(=O)c2nc3ccc(OC(F)F)cc3[nH]2)c1OC` (stereo not given), the Potency was “inactive”. In the case of `C[C@H]1[C@H](NC(=O)/C(=N/OC(C)(C)C(=O)O)c2csc(N)n2)C(=O)N1S(=O)(=O)O` (stereo in doubt), the Potency is reported as “inactive”. For `CNCC(O)c1ccc(O)c(O)c1` (stereo not given), the Potency was “inactive”. In the case of `CC(C)(Cc1c[nH]c2ccccc12)NCC(O)COc1ccccc1C#N` (stereo not given), the Potency is reported as “inactive”. With `CCCCCCCCCCCCCCCC(=O)OCC` the Potency was “inactive”. With `O=C1CN(/N=C/c2ccc([N+](=O)[O-])o2)C(=O)N1` the Potency was “inactive”. With `CO[Si](C)(OC)OC` the Potency was “inactive”. In the case of `O=S(=O)(c1cccc2cnccc12)N1CCCNCC1`, the Potency is reported as “inactive”. With `NC(=O)[C@@H]1CSSCCC(=O)N[C@@H](CCCCN=C(N)N)C(=O)NCC(=O)N[C@@H](CC(=O)O)C(=O)N[C@@H](Cc2c[nH]c3ccccc23)C(=O)N2CCC[C@H]2C(=O)N1` ([Mpa][hArg]GDWPC-NH2; disulfide 1-7) the Potency was “inactive”. With `C[C@H](CCC(=O)O)[C@H]1CC[C@H]2[C@@H]3[C@H](O)C[C@@H]4C[C@H](O)CC[C@]4(C)[C@H]3CC[C@]12C` the Potency was “inactive”. With `O=C(Cl)c1ccc(Cl)cc1Cl` the Potency was “inactive”. For `O=C1CC[C@@H](C(=O)O)N1`, the Potency was “inactive”. In the case of `CC(=O)/C=C/C=C1/C2CCC(C2)C1(C)C` (stereo not given), the Potency is reported as “inactive”. For `C=C(C)C(=O)OCCOc1ccccc1`, the Potency was “inactive”. For `c1ccc2c(c1)CCCC2C1=NCCN1` (stereo not given), the Potency was “inactive”. With `CCCCCCCCCOC(=O)CCCCC(=O)OCCCCCCC` the Potency was “inactive”. With `CC/C=C\CC/C=C/CO` the Potency was “inactive”. With `Cc1coc2ccccc2c1=O` the Potency was “inactive”. For `CC/C=C1/OC(=O)c2ccccc21`, the Potency was “inactive”. For `O[Si](c1ccccc1)(c1ccccc1)c1ccccc1`, the Potency was “inactive”. In the case of `CCCN(C1CCN(C(=O)C2CCNCC2)CC1)[C@@H]1CCc2ccc(OC)cc2C1`, the Potency is reported as “inactive”. In the case of `CC(C)COCC(CN(Cc1ccccc1)c1ccccc1)N1CCCC1` (stereo not given), the Potency is reported as “inactive”. For `Nc1ccc(N=Nc2ccc(N)cc2)cc1`, the Potency was “inactive”. In the case of `CC(C)c1ccc(O)c(C(C)C)c1`, the Potency is reported as “inactive”. With `CO/N=C(/C(=O)N[C@@H]1C(=O)N2C(C(=O)O)=C(Cn3nnc(C)n3)CS[C@H]12)c1csc(N)n1` the Potency was “inactive”. For `NC(=O)c1c(Cl)cccc1Cl`, the Potency was “inactive”. With `CCCCC(CC)COP(=O)(O)O` (stereo not given) the Potency was “inactive”. In the case of `C#C[C@]1(OC(C)=O)CC[C@H]2[C@@H]3CCC4=C/C(=N/O)CC[C@@H]4[C@H]3CC[C@@]21CC`, the Potency is reported as “inactive”. With `NNC(=O)CP(=O)(c1ccccc1)c1ccccc1` the Potency was “inactive”. With `CCCCCCCCCCCCOCCOCCOCCOCCOCCOCCOCCOCCOCCO` the Potency was “inactive”. In the case of `CC(C)(c1ccc(Oc2ccc(N)cc2)cc1)c1ccc(Oc2ccc(N)cc2)cc1`, the Potency is reported as “inactive”. In the case of `CCN1/C(=C/C=C/c2sc3ccccc3[n+]2CC)Sc2ccccc21`, the activity change, negative = cytotoxicity is reported as 1.06% [at 13.5 µM]. In the case of `CC(=O)OCCC(C)CC(C)(C)C` (stereo not given), the Potency is reported as “inactive”. In the case of `Cc1cc(C)c(C)c(C)c1`, the Potency is reported as “inactive”. For `CCCCCOC(=O)c1ccc(O)cc1`, the Potency was “inactive”. For `CC1=CCC(C(C)C)C=C1` (stereo not given), the Potency was “inactive”.
